Holding throughout (conditions): mRNA level, 48 h; actives raise or lower the signal
Read-out in experiment [1]: Interleukin 6 Receptor (IL6R), IL6R (gene 3570)
In words: LTEA_HepaRG_IL6R: Life Technologies and Expression Analysis (LTEA) Assay for Interleukin 6 Receptor (IL6R) using HepaRG (AID 2283510). The method, boiled down:
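Concentration-response in human liver HepaRG cells: eight concentrations from 100 uM downward by half-logs, 48 h exposure, 0.5% DMSO vehicle. IL6R mRNA change measured by qRT-PCR and fitted in both directions relative to vehicle.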

Read-out in experiment [2]: Potassium channel subfamily K member 1 (KCNK1), KCNK1 (gene 3775)
In words: LTEA_HepaRG_KCNK1: Life Technologies and Expression Analysis (LTEA) Assay for Potassium channel subfamily K member 1 (KCNK1) using HepaRG (AID 2283511). The method, boiled down:
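Differentiated human HepaRG cells in serum-free induction medium were exposed in duplicate for 48 h to 8 half-log concentrations up to 100 uM in 0.5% DMSO. KCNK1 mRNA was measured by TaqMan qRT-PCR, normalized to ACTB, GAPDH and POLR2A, and fitted bidirectionally versus DMSO.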

Read-out in experiment [3]: Keratin 19 (KRT19), KRT19 (gene 3880)
Description: LTEA_HepaRG_KRT19: Life Technologies and Expression Analysis (LTEA) Assay for Keratin 19 (KRT19) using HepaRG (AID 2283512). The procedure, abridged:
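Differentiated HepaRG cells in serum-free induction medium, exposed 48 h in duplicate to 8 half-log concentrations up to 100 uM in 0.5% DMSO. KRT19 mRNA by qRT-PCR, normalized to ACTB, GAPDH, POLR2A; bidirectional fit vs DMSO.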

Read-out in experiment [4]: JUN Transcription Factor, JUN (gene 3725)
Description: LTEA_HepaRG_JUN: Life Technologies and Expression Analysis (LTEA) Assay for JUN Transcription Factor using HepaRG (AID 2283513). The procedure, abridged: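 Human HepaRG liver cells receive test chemicals in 0.5% DMSO for 48 h across an eight-point range topping at 100 uM. Expression changes in JUN are scored in both directions against the DMSO vehicle.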

Read-out in experiment [5]: Lipase C (LIPC), LIPC (gene 3990)
In words: LTEA_HepaRG_LIPC: Life Technologies and Expression Analysis (LTEA) Assay for Lipase C (LIPC) using HepaRG (AID 2283514). The procedure, abridged: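 Differentiated human HepaRG cells in serum-free induction medium were exposed in duplicate for 48 h to eight concentrations (top 100 uM, half-log steps, 0.5% DMSO). LIPC mRNA was quantified by TaqMan qRT-PCR, normalized to ACTB, GAPDH and POLR2A, with bidirectional fitting versus DMSO.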

Read-out in experiment [6]: Lipoprotein lipase (LPL), LPL (gene 4023)
In words: LTEA_HepaRG_LPL: Life Technologies and Expression Analysis (LTEA) Assay for Lipoprotein lipase (LPL) using HepaRG (AID 2283515). The procedure, abridged:
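Differentiated human HepaRG cells in serum-free induction medium were exposed in duplicate for 48 h to eight half-log concentrations (top 100 uM) in 0.5% DMSO. LPL mRNA was quantified by TaqMan qRT-PCR, normalized to ACTB, GAPDH and POLR2A.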

Read-out in experiment [7]: MicroRNA 122 (MIR122), gene 406906
Description: LTEA_HepaRG_MIR122: Life Technologies and Expression Analysis (LTEA) Assay for MicroRNA 122 (MIR122) using HepaRG (AID 2283516). Note: the transcript read is the microRNA miR-122. The procedure, abridged:
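HepaRG, 48 h exposure, 8-pt half-log from 100 uM, 0.5% DMSO; TaqMan qRT-PCR; bidirectional fit vs DMSO.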

Read-out in experiment [8]: matrix metalloproteinase-10 (MMP10), MMP10 (gene 4319)
Description: LTEA_HepaRG_MMP10: Life Technologies and Expression Analysis (LTEA) Assay for matrix metalloproteinase-10 (MMP10) using HepaRG (AID 2283517). The procedure, abridged:
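HepaRG, collagen I, ~100,000 cells/well; serum-free induction medium; 48 h exposure, duplicate, 8-pt half-log to 100 uM, 0.5% DMSO. Readout: TaqMan qRT-PCR, normalized to ACTB/GAPDH/POLR2A; bidirectional fit vs DMSO.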

Read-out in experiment [9]: MYC, MYC (gene 4609)
In words: LTEA_HepaRG_MYC: Life Technologies and Expression Analysis (LTEA) Assay for MYC using HepaRG (AID 2283518). The procedure, abridged: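 Differentiated HepaRG cells exposed 48 h in serum-free induction medium to 8 concentrations (top 100 uM, half-log steps; 0.5% DMSO), duplicate. MYC mRNA measured by Fluidigm qRT-PCR, normalized to ACTB, GAPDH, POLR2A; bidirectional fit versus DMSO.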

Read-out in experiment [10]: matrix metalloproteinase-3 (MMP3), MMP3 (gene 4314)
Description: LTEA_HepaRG_MMP3: Life Technologies and Expression Analysis (LTEA) Assay for matrix metalloproteinase-3 (MMP3) using HepaRG (AID 2283519). The method, boiled down:
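Differentiated human HepaRG cells, plated 48 h on collagen I, were exposed in duplicate for 48 h in serum-free induction medium to eight half-log concentrations up to 100 uM in 0.5% DMSO. MMP3 mRNA was quantified by TaqMan qRT-PCR, normalised to ACTB, GAPDH and POLR2A.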

Read-out in experiment [11]: Paternally Expressed 10 (PEG10), PEG10 (gene 23089)
In words: LTEA_HepaRG_PEG10: Life Technologies and Expression Analysis (LTEA) Assay for Paternally Expressed 10 (PEG10) using HepaRG (AID 2283520).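 For AC50: PEG10 transcript by qRT-PCR normalised to ACTB GAPDH and POLR2A.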 The procedure, abridged: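 Chemicals tested on HepaRG cells for 48 h, highest concentration 100 uM. PEG10 expression assessed by qRT-PCR relative to DMSO control.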

Read-out in experiment [12]: Nuclear factor NF-kappa-B p105 subunit (Homo sapiens) (UniProt P19838)
Description: LTEA_HepaRG_NFKB1: Life Technologies and Expression Analysis (LTEA) Assay for Nuclear Factor Kappa B Subunit 1 (NFKB1) using HepaRG (AID 2283521).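 Note: TaqMan qRT-PCR transcript normalised to ACTB GAPDH and POLR2A housekeeping genes.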 The method, boiled down:
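HepaRG, 48 h exposure; 8-pt half-log series from 100 uM in 0.5% DMSO; duplicates. Readout: NFKB1 mRNA by qRT-PCR (Fluidigm arrays), housekeeping-normalized. Gain/loss fit vs DMSO baseline.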

Read-out in experiment [13]: Protein phosphatase 2A (PPP2R4), PTPA (gene 5524)
Description: LTEA_HepaRG_PPP2R4: Life Technologies and Expression Analysis (LTEA) Assay for Protein phosphatase 2A (PPP2R4) using HepaRG (AID 2283522). The method, boiled down:
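Gene-expression endpoint in HepaRG hepatic cells: 48 h treatment across eight half-log concentrations up to 100 uM in 0.5% DMSO. PPP2R4 mRNA by qRT-PCR, normalized to three endogenous control genes.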

Read-out in experiment [14]: Phosphatase and tensin (PTEN), PTEN (gene 5728)
In words: LTEA_HepaRG_PTEN: Life Technologies and Expression Analysis (LTEA) Assay for Phosphatase and tensin (PTEN) using HepaRG (AID 2283523). The procedure, abridged: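 Differentiated human HepaRG cells, plated 48 h then switched to serum-free induction medium, were exposed in duplicate for 48 h to eight half-log concentrations up to 100 uM in 0.5% DMSO. PTEN mRNA measured by TaqMan qRT-PCR, normalized to ACTB/GAPDH/POLR2A, bidirectional fit versus DMSO.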

Read-out in experiment [15]: solute carrier (SLC22A1), SLC22A1 (gene 6580)
In words: LTEA_HepaRG_SLC22A1: Life Technologies and Expression Analysis (LTEA) Assay for solute carrier (SLC22A1) using HepaRG (AID 2283524). The method, boiled down: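 Human HepaRG cells were plated 48 h, switched to serum-free induction medium, then exposed in duplicate for 48 h to 8-point half-log series from 100 uM in 0.5% DMSO. SLC22A1 mRNA measured by qRT-PCR, normalized to ACTB/GAPDH/POLR2A, fitted bidirectionally versus DMSO.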

Read-out in experiment [16]: Pyruvate Dehydrogenase Kinase 4 (PDK4), PDK4 (gene 5166)
Description: LTEA_HepaRG_PDK4: Life Technologies and Expression Analysis (LTEA) Assay for Pyruvate Dehydrogenase Kinase 4 (PDK4) using HepaRG (AID 2283525). The procedure, abridged:
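Differentiated human HepaRG cells, pre-cultured 48 h, were exposed in duplicate for 48 h in serum-free induction medium to eight half-log concentrations up to 100 uM in 0.5% DMSO. PDK4 mRNA was quantified by qRT-PCR, normalized to ACTB, GAPDH and POLR2A, bidirectional fitting versus DMSO.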

Read-out in experiment [17]: NAD(P)H dehydrogenase [quinone] 1 (NQO1), NQO1 (gene 1728)
Description: LTEA_HepaRG_NQO1: Life Technologies and Expression Analysis (LTEA) Assay for NAD(P)H dehydrogenase [quinone] 1 (NQO1) using HepaRG (AID 2283526). The procedure, abridged:
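Human HepaRG hepatic cells received chemicals for 48 h in serum-free induction medium with 0.5% DMSO, up to 100 uM. Expression was assessed by TaqMan qRT-PCR against housekeeping controls and fitted bidirectionally against DMSO.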

Read-out in experiment [18]: Nuclear factor erythroid 2-related factor 2 (Homo sapiens) (UniProt Q16236)
Description: LTEA_HepaRG_NFE2L2: Life Technologies and Expression Analysis (LTEA) Assay for Nuclear factor erythroid 2-related factor 2 (NFE2L2) Transcription Factor using HepaRG (AID 2283527).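 Note: TaqMan qRT-PCR transcript level normalised to ACTB GAPDH and POLR2A housekeeping genes.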 The procedure, abridged: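 Differentiated human HepaRG cells in serum-free induction medium were exposed for 48 h to eight concentrations (top 100 uM, half-log dilutions, 0.5% DMSO), in duplicate. NFE2L2 mRNA was quantified by TaqMan qRT-PCR, normalized to ACTB, GAPDH and POLR2A, with bidirectional fitting versus DMSO.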

Read-out in experiment [19]: succinate dehydrogenase complex iron sulfur subunit B (SDHB), SDHB (gene 6390)
In words: LTEA_HepaRG_SDHB: Life Technologies and Expression Analysis (LTEA) Assay for succinate dehydrogenase complex iron sulfur subunit B (SDHB) using HepaRG (AID 2283528). The procedure, abridged:
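Readout is SDHB transcript level by qRT-PCR, normalised to three housekeeping genes and fitted bidirectionally against 0.5% DMSO vehicle. Human HepaRG cells were treated for 48 h at up to 100 uM.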

Read-out in experiment [20]: Signal transducer and activator of transcription 3 (Homo sapiens) (UniProt P40763)
Description: LTEA_HepaRG_STAT3: Life Technologies and Expression Analysis (LTEA) Assay for Signal transducer and activator of transcription (STAT3) using HepaRG (AID 2283529). The method, boiled down: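 Differentiated human HepaRG cells in serum-free induction medium were exposed in duplicate for 48 h to eight half-log concentrations up to 100 uM in 0.5% DMSO. STAT3 mRNA was quantified by TaqMan qRT-PCR, normalized to ACTB, GAPDH and POLR2A, and fitted bidirectionally against DMSO.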

The source made the active and inactive calls. Rule for the calls: active = hit-call score of the fitted dose curve at least 0.9, where 1 is the maximum; inactive = score below 0.9.

The AC50 is the midpoint of the concentration-response curve, whichever way the signal moves.

Chain of Signal transducer and activator of transcription 3 (Homo sapiens) (P40763 whole entry, looked up): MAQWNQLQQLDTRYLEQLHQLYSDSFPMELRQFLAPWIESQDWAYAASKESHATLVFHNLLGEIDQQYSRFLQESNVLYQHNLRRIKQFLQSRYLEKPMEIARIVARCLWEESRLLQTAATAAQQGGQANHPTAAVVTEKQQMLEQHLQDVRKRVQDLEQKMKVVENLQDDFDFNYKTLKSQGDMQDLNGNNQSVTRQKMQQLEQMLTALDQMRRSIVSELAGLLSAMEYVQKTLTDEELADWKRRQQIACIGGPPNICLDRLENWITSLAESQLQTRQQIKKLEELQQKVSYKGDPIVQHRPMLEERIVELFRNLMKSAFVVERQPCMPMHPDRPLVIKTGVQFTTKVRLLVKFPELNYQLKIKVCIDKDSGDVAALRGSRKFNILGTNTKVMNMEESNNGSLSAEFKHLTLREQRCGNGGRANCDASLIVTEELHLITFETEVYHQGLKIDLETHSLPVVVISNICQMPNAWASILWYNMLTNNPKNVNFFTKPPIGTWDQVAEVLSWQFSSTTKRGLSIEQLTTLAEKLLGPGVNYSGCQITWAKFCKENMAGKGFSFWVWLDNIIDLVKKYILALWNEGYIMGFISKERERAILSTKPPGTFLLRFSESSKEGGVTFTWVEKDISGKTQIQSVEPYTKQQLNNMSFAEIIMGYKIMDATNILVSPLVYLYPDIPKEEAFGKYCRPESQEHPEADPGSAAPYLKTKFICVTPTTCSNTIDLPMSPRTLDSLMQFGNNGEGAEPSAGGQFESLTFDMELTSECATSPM
Chain of Nuclear factor erythroid 2-related factor 2 (Homo sapiens) (Q16236 whole entry, looked up): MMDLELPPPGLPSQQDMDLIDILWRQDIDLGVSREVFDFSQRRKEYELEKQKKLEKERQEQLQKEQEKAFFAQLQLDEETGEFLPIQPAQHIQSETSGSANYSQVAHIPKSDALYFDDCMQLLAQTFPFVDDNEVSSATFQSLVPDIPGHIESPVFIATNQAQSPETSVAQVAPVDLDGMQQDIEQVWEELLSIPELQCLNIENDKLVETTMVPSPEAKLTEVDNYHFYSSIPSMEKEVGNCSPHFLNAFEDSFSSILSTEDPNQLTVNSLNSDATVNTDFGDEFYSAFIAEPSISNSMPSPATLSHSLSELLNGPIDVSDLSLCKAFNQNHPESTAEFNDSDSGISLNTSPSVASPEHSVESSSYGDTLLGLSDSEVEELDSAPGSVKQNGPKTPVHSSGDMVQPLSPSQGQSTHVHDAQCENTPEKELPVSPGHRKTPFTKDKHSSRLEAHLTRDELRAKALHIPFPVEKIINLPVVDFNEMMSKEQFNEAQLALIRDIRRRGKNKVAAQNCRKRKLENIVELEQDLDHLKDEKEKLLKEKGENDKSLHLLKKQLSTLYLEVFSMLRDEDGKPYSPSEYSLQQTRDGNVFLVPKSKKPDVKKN
Chain of Nuclear factor NF-kappa-B p105 subunit (Homo sapiens) (P19838 whole entry, looked up): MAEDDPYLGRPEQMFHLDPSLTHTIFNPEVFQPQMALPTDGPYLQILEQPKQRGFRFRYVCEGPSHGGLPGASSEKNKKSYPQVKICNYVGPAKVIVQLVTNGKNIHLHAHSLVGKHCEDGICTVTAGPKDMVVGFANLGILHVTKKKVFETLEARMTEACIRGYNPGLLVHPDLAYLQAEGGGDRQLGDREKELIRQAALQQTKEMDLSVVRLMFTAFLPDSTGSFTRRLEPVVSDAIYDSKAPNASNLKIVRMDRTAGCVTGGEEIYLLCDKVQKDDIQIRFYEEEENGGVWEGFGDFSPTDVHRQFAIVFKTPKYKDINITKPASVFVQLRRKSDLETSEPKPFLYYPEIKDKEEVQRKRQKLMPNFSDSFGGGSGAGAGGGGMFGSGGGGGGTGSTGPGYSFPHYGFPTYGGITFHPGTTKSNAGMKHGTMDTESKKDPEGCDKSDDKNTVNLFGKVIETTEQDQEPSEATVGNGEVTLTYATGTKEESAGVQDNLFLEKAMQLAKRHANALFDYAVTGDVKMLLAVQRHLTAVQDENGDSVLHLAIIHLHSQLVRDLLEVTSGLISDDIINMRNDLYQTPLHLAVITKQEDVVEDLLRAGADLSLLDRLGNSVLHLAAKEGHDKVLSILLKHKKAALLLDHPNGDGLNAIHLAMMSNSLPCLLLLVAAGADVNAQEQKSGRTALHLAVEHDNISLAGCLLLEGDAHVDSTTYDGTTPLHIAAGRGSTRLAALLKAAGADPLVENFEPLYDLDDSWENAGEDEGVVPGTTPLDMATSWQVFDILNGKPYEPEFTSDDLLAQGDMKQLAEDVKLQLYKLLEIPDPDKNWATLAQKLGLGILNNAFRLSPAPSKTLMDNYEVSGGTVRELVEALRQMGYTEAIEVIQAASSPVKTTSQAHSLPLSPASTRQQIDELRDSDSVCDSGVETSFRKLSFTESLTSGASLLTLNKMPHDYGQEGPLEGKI

In the case of `O=P(O)(O)CCCl`, the outcome in [1], in experiment [2], in [3], in experiment [4], in [5] and in [6] was inactive. In addition, the result in [7], in [8], in experiment [9], in [10], in experiment [11] and in [12] was inactive. Moreover, the outcome in experiment [13], in experiment [14], in experiment [15], in [16], in experiment [17] and in experiment [18] was inactive. In addition, the call in experiment [19] and in experiment [20] was inactive.
For the molecule `CN/C(=N\[N+](=O)[O-])NCc1cnc(Cl)s1`, the result in experiment [1], in [4], in experiment [5], in [6], in experiment [7] and in [8] was inactive. For the same molecule, the molecule was classed as inactive in experiment [9], in experiment [10], in experiment [11], in experiment [13], in [14] and in experiment [15]. Besides, the call in experiment [17], in experiment [18], in experiment [19] and in experiment [20] was inactive. Moreover, the AC50 in experiment [2] is 50 µM (active); in [3], 17.8 µM (active); in [16], 36.6 µM (active).
With `O=C(Nc1ccccc1-c1ccc(Cl)cc1)c1cccnc1Cl`, the call in [1], in experiment [2], in experiment [3], in [4], in experiment [5] and in [6] was inactive. The molecule was called inactive in [7], in experiment [8], in experiment [9], in experiment [10], in experiment [12] and in [13]. Moreover, the molecule was called inactive in [14], in experiment [15], in experiment [16], in [17], in experiment [18] and in [19]. Further, the AC50 in experiment [11] is 21 µM (active); in experiment [20], 539 nM (active).
